The panel holds about 83,000 compounds, 20% with a hit somewhere; the sample as a whole holds those more often.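 Single-concentration screen, 48 h exposure, 96-well plates. Endpoint: percent growth. Below 10 = active.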 Unmarked numbers belong to inactive results. Active and inactive are the calls of the source.
Tested on: BT-549 breast
Test: NCI-60 one-dose screen, 48 h (100 = growth as untreated, 0 = no growth, -100 = all killed)
Settings: 10 µM unless noted

| Compound | growth |
| --- | --- |
| CCC(=O)Nc1cc2c(cc1Cl)-c1ccccc1C2 | 86.1% |
| FC(F)(F)c1ccc(-c2cnc(-c3nn[nH]n3)nc2NC2CCCCCC2)cc1 | 50.8% [50 µM] |
| CCn1cnc(C[C@H](NC(=O)[C@H](CCCCNC(=O)Nc2cc(C(F)(F)F)cc(C(F)(F)F)c2)NC(=O)Nc2cc(C(F)(F)F)cc(C(F)(F)F)c2)C(=O)OC)c1 | -35.3% [100 µM] (active) |
| O=c1ncc(-c2ccc(C(F)(F)F)cc2)c(NC2CCCCCC2)[nH]1 | 72.7% |
| Nc1nc(Nc2ccccc2SSc2ccccc2Nc2nc(N)nc(-c3cccc(Cl)c3)n2)nc(-c2cccc(Cl)c2)n1 | 94.3% |
| Cc1ccc2nc3c(n2c1)C(=O)C(=O)c1ccccc1-3 | -96.4% (active) |
| O=C1NC(=S)S/C1=C\c1cc(Br)ccc1O | 104% |
| O=C1OC2(c3ccccc31)c1ccccc1-c1ccccc12 | 82.7% |
| Cc1sc2nc(NCCc3cccs3)[nH]c(=O)c2c1C | 74.7% |
| COc1cc(/C=N/OC(=O)Nc2ccccc2)cc(OC)c1OC | 105% |
| CSc1nc2nc3c(nc2c(=O)n1C)C(=O)c1ccccc1C3=O | -94.8% (active) |
| O=C(CNc1ccc2c(c1)C(=O)c1ccccc1C2=O)Nc1ccc2c(c1)C(=O)c1ccccc1C2=O | -80.4% (active) |
| Nc1ccc2c(c1Br)Cc1ccccc1-2 | 89% |
| c1ccc2c(-c3nc4ccccc4[nH]3)cccc2c1 | 24.3% |
| O=C(O)c1ccc2cccnc2c1O | -16.5% (active) |
| Cc1ccc(-c2c3c(N)nc(-c4ccncc4)nc3nc3c2c(C)nn3-c2ccccc2)cc1 | 59.4% |
| N#Cc1c(-c2ccccc2)cc(-c2ccccc2)n(CCCCCCC(=O)O)c1=O | 101% |
| CCCCCN(CCCCC)CCCNc1c2c(nc3ccc(Cl)cc13)CCCC2 | 36.2% |
| Cc1cc(C)nc(NS(=O)(=O)c2ccc(Nc3nc4nc(SCc5ccccc5)nc(-c5ccc(O)cc5)c4c(=O)[nH]3)cc2)n1 | 107% |
| O=C1/C(=C/c2ccccc2Cl)CCc2ccccc21 | 108% |

| Compound | growth |
| --- | --- |
| C/C(=C\CCc1ccoc1)CC/C=C(\C)CCCC1COC(=O)C1 (stereo not given) | 108% |
| CC1Cc2ccccc2N1C(=O)c1ccc(C(=O)c2ccccc2)cc1 (stereo not given) | 84% |
| COC(=O)[C@H](Cc1cn(C)cn1)NC(=O)[C@H](C)NC(=O)Nc1cc(C(F)(F)F)cc(C(F)(F)F)c1 | -91.6% [100 µM] (active) |
| N#Cc1ccccc1C#Cc1ccccc1C#Cc1ccc(OCCCCCCOc2ccc(C#Cc3ccccc3C#Cc3ccccc3C#N)cc2)cc1 | 112% |
| CC[N+](CCCCCCCCCC[N+](CC)(c1ccccn1)c1ccccn1)(c1ccccn1)c1ccccn1 | 19.1% |
| COc1ccc2c(c1)C(=Nc1cc(OC)c(OC)c(OC)c1)C(=O)N2 | 99% |
| O=C(/C=C/c1c(-c2ccccc2)[nH]c2ccccc12)S(=O)(=O)c1ccccc1 | 87.9% |
| O=c1ccn(C2CC=C(CO)O2)c(=O)[nH]1 (stereo not given) | 106% |
| C=CCN(/C=C/CN(CC=C)CC=C)CC=C | 100% |
| Cc1ccc2nc(-c3ccc(N(C)C)c(Br)c3)cn2c1 | 71.4% |
| CN(C)CCC(=O)Nc1ccc(-n2cc(-c3cccc(NC(=S)Nc4cccc(-c5cn(-c6ccc(NC(=O)CCN(C)C)cc6)nn5)c4)c3)nn2)cc1 | 81.6% |
| C[C@]12CC[C@H](O)CC1=CC[C@@H]1[C@@H]2CC[C@]2(C)C(c3cccnc3)=CC[C@@H]12 | 59.5% |
| CCCCCCC(CC#N)(CCC)CCCC (stereo not given) | 120% |
| CCOC(=O)c1sc(NC(=O)COc2cccc(/C=C3\CCc4cc(OC)ccc4C3=O)c2)nc1C | -23.3% (active) |
| Cc1ccc(S(=O)(=O)N2CCN(C(=O)CSc3nc4ccc(C)cc4[nH]3)CC2)cc1 | 106% |
| CCOC(=O)c1cnc2c(C)cc(C)cc2c1NCCCN(C)C | 61.3% |
| Cc1ccc(C(NC(=O)c2ccccc2)c2ccc3cccnc3c2O)cc1 (stereo not given) | 25.5% |
| COc1ccc(C(=O)COc2ccc(/C=C3\Oc4ccc5ccccc5c4C3=O)cc2)cc1 | 45.1% |
| CCOC(=O)CCC(=O)O[C@H]1[C@H](O[C@@H]2[C@@H](C)[C@H](O[C@H]3C[C@@](C)(OC)[C@@H](O)[C@H](C)O3)[C@@H](C)C(=O)O[C@H](CC)[C@@](C)(O)[C@H](O)[C@@H](C)C(=O)[C@H](C)C[C@@]2(C)O)O[C@H](C)C[C@@H]1N(C)C | 97.3% |
| COc1ccc(-c2ccc(O)c(C(=O)/C=C/c3cc(OC)c(OC)c(OC)c3)c2)cc1 | 90.4% |
